Values without a mark were called inactive.
What was measured:
Experiment in all cases: log2 ratio of Biotin-Ahx-Ub-VS probe labelling (fragment/DMSO); higher = less target engagement (more negative = stronger competition), active = hit call of the paper (q ≤ 0.05, log2 ratio ≤ -1)
Settings in all cases: compound concentration: 200 uM; treatment time: 3 h
ALG13 = biological target: T1, ALG13 (UniProt Q9NP73)
T1 sequence (whole entry): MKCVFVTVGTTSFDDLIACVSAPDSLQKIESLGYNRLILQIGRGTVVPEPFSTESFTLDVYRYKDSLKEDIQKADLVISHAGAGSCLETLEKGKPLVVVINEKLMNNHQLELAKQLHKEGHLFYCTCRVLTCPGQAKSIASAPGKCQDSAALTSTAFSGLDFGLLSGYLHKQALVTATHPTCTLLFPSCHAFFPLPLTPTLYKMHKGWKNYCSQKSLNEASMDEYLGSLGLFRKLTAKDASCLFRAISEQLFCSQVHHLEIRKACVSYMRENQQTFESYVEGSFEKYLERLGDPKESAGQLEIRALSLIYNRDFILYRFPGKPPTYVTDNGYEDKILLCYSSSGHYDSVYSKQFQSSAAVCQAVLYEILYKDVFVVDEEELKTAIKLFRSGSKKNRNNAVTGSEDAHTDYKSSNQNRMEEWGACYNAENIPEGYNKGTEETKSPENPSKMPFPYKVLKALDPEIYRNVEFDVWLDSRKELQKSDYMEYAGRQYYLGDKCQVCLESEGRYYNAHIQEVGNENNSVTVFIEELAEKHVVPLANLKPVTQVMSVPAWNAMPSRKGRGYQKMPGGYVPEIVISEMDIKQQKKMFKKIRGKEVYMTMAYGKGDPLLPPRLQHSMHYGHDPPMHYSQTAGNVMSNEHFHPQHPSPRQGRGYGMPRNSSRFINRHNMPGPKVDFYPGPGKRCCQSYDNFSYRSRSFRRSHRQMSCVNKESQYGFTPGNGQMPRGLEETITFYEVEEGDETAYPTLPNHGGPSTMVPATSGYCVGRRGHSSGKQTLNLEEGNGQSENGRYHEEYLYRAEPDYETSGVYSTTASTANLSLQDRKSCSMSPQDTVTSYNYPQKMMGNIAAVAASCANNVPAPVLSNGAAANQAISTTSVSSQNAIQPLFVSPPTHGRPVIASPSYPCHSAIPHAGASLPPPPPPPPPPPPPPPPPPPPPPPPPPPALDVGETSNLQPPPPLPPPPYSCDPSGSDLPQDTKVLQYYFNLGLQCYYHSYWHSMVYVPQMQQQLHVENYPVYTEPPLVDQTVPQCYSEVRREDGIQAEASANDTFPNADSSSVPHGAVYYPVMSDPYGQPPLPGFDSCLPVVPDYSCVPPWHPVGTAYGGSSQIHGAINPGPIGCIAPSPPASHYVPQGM
Outline: (§1)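 Labelling with Biotin-Ahx-Ub-VS (0.5 µM final, 1 h) followed a 3 h triplicate treatment of HEK293T lysate (495 µg per sample, Tris/CHAPS/IGEPAL buffer with protease inhibitors) with fragment at 200 µM or vehicle. Labelled DUBs were NeutrAvidin-enriched, digested with LysC and trypsin, and run by diaPASEF LC-MS/MS. The values, average log2 fragment/vehicle ratios by unpaired t-test, come from global-median-normalised Spectronaut label-free quantities. Proteins with ≥2 unique peptides were used.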

ATXN3 = ATXN3 (UniProt P54252)
Chain of ATXN3 (P54252 whole entry): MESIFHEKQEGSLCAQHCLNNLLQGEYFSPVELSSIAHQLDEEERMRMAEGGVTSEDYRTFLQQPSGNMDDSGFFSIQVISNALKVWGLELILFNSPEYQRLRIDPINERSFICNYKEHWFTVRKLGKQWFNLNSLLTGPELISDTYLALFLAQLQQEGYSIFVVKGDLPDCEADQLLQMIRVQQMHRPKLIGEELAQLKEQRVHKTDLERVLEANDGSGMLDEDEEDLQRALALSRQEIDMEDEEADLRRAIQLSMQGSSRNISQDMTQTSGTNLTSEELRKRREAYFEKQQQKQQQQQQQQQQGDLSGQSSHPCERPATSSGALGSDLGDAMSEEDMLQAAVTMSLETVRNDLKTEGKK
Outline: as §1

BAP1 = biological target: T2, BAP1 (UniProt Q92560)
T2 sequence (whole entry): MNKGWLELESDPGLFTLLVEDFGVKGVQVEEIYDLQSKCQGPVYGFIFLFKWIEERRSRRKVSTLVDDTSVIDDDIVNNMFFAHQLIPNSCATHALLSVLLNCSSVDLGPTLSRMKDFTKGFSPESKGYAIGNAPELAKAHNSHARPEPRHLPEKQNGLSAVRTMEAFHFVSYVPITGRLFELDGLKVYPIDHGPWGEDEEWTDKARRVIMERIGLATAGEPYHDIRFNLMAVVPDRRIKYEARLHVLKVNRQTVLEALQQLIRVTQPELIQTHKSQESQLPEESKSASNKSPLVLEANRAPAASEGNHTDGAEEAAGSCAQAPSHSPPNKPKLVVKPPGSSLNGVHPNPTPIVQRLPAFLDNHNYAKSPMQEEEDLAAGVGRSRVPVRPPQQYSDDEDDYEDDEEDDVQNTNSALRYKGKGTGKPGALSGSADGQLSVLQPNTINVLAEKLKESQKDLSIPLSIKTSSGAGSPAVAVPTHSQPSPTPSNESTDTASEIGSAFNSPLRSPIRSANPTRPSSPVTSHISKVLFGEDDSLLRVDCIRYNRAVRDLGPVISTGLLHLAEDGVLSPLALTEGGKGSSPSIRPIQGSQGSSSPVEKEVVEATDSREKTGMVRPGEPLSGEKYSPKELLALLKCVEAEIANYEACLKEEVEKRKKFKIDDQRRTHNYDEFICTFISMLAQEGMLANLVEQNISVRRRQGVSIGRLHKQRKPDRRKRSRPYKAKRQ
Outline: as §1

EIF3F = EIF3F (UniProt O00303)
Chain of EIF3F (O00303 whole entry): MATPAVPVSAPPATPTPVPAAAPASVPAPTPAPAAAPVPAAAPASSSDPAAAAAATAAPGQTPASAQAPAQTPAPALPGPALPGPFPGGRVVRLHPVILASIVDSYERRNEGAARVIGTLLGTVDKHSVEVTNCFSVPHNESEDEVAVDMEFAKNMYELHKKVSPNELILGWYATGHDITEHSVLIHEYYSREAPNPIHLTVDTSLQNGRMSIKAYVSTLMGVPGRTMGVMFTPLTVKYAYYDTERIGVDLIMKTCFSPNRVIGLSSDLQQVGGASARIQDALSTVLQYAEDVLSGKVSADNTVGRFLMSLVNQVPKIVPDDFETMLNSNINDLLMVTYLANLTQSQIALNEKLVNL
Outline: as §1

EIF3H = EIF3H (UniProt O15372)
Chain of EIF3H (O15372 whole entry): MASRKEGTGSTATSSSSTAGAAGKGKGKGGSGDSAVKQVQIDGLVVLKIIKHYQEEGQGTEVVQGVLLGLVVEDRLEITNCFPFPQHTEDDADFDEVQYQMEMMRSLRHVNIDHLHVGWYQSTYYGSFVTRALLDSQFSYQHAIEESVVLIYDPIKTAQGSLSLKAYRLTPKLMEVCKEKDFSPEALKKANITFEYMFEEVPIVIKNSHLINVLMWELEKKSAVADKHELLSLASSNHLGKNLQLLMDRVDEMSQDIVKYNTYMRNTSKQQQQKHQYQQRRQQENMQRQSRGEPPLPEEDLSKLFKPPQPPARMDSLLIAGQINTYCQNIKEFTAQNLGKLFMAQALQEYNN
Outline: as §1

FAM105A = biological target: T3, FAM105A (UniProt Q9NUU6)
T3 sequence (whole entry): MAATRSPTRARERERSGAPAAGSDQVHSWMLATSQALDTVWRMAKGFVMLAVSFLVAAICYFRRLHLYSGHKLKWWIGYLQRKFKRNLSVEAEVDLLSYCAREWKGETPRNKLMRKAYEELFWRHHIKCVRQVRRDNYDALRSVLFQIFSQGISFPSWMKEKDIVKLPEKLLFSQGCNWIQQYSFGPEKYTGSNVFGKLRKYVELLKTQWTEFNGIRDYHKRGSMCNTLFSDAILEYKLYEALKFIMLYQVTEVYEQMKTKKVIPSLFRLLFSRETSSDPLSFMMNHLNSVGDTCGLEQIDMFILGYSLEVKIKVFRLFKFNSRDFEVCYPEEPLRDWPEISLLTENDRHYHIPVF
Outline: as §1

OTUB1 = OTUB1 (UniProt Q96FW1)
Chain of OTUB1 (Q96FW1 whole entry): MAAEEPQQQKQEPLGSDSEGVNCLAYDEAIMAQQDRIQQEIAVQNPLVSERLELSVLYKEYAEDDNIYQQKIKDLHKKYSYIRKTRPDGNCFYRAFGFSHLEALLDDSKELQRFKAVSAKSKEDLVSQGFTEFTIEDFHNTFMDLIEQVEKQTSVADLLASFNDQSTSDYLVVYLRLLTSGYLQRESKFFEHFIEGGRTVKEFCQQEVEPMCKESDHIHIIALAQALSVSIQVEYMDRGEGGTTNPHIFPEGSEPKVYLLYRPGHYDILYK
Outline: as §1

OTUD4 = biological target: T4, OTUD4 (UniProt Q01804)
T4 sequence (whole entry): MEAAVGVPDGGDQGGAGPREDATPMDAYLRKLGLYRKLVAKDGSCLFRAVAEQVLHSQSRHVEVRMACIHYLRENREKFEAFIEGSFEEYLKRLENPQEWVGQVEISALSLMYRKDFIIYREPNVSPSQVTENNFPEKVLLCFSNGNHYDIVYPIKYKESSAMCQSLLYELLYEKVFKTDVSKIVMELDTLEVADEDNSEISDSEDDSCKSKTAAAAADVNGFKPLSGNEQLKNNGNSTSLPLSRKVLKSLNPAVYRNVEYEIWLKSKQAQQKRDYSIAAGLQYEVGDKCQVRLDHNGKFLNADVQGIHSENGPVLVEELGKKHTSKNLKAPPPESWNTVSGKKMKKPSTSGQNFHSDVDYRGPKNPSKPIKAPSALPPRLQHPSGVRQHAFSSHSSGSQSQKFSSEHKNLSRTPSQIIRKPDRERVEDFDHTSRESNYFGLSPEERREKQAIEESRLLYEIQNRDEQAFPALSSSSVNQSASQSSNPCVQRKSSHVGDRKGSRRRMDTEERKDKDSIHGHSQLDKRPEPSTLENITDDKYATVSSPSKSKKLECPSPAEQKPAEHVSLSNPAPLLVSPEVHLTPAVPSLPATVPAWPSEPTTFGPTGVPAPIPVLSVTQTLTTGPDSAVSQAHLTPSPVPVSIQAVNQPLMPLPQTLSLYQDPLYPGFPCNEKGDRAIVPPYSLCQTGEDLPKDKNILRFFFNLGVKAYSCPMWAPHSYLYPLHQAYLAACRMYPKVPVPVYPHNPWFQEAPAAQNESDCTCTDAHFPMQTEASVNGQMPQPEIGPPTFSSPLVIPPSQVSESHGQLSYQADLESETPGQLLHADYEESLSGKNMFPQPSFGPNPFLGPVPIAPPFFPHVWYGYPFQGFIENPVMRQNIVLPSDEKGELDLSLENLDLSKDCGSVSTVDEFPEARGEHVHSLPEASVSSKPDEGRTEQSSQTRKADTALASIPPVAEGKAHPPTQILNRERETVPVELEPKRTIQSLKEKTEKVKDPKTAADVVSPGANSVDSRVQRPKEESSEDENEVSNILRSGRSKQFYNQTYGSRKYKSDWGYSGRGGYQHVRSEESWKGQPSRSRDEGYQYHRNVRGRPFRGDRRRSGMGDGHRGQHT
Outline: as §1

OTUD5 = biological target: T5, OTUD5 (UniProt Q96G74)
T5 sequence (whole entry): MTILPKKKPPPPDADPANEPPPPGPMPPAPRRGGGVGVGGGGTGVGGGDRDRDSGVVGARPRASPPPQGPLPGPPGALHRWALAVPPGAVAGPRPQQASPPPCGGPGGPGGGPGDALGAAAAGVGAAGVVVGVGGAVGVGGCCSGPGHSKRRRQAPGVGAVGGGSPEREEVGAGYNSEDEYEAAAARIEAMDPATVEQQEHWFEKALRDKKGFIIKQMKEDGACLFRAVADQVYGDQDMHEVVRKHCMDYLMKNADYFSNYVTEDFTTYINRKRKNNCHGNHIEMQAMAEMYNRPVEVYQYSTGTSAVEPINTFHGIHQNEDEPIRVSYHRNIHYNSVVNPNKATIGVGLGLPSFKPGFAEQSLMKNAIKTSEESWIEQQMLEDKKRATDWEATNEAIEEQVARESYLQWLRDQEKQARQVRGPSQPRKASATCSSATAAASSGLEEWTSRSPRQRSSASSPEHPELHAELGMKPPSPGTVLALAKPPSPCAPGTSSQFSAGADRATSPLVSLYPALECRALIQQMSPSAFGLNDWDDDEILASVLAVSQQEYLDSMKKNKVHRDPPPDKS
Outline: as §1

Cc1ccc(C(=O)NCCNC(=O)CCl)cc1
log2 ratio of Biotin-Ahx-Ub-VS probe labelling (ALG13): -0.0475
log2 ratio of Biotin-Ahx-Ub-VS probe labelling (ATXN3): -0.159
log2 ratio of Biotin-Ahx-Ub-VS probe labelling (BAP1): -1.49 (active)
log2 ratio of Biotin-Ahx-Ub-VS probe labelling (EIF3F): -0.13
log2 ratio of Biotin-Ahx-Ub-VS probe labelling (EIF3H): -0.101
log2 ratio of Biotin-Ahx-Ub-VS probe labelling (FAM105A): -0.349
log2 ratio of Biotin-Ahx-Ub-VS probe labelling (OTUB1): -0.162
log2 ratio of Biotin-Ahx-Ub-VS probe labelling (OTUD4): -0.371
log2 ratio of Biotin-Ahx-Ub-VS probe labelling (OTUD5): -0.264

Source: the supplement of paper PMC11732987, “Enantioselective OTUD7B fragment discovery through chemoproteomics screening and high-throughput optimisation” (Communications Chemistry, 2025)
